Source: PubChem BioAssay (Tox21)
Inconclusive results are not listed. Active and inactive are the calls of the source. Calls follow the shape of the dose curve; as a rule, active = well fitted curve in the direction sought with a large enough effect in the repeat runs; inconclusive = weak or mixed curves; inactive = no such curve, though single readings can be large; an effect the other way counts as inactive or inconclusive.

How the values were obtained:
[1] = qHTS RealTime-Glo MT Cell Viability Assay in HEK293 cells - 0 hour (AID 1224880); also: top concentration of the series differs between compounds; nearly all actives have a fitted effect of over 45% in size
Method in brief: (§1)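 Kinetic, non-lysing viability readout. Seed HEK293 (600/well) with reagent, incubate 5 h at 37 C/5% CO2, pin 23 nL compound in DMSO, incubate at 37 C, read luminescence at 0, 8, 16, 24, 32, 40 h.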

[2] = A CellTox Green Cytotoxicity Assay to monitor cytotoxicity in HEK293 cells - 32 hour (AID 1224881); also: nearly all actives have a fitted effect of over 40% in size; also: potency is read from the fitted curve at half-maximal effect
Method in brief: (§2)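 Real-time, in one plate: 600 HEK293 cells/well with dead-cell DNA dye, pinned compound after 5 h, 37 C incubation over 40 h; viable cells give no appreciable fluorescence.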

[3] = A CellTox Green Cytotoxicity Assay to monitor cytotoxicity in HepG2 cells - 0 hour (AID 1224882); also: nearly all actives have a fitted effect of over 35% in size
Method in brief: (§3)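 Cytotoxicity was tracked as dead-cell DNA fluorescence in HepG2 cells treated with test compounds at 37 C; each time-point value comes from one kinetic series spanning 0, 8, 16, 24, 32 and 40 h.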

[4] = A CellTox Green Cytotoxicity Assay to monitor cytotoxicity in HepG2 cells - 32 hour (AID 1224883); also: nearly all actives have a fitted effect of over 50% in size; also: potency is read from the fitted curve at half-maximal effect
Method in brief: as §3

[5] = A CellTox Green Cytotoxicity Assay to monitor cytotoxicity in HEK293 cells - 8 hour (AID 1224884); also: nearly all actives have a fitted effect of over 35% in size
Method in brief: as §2

[6] = qHTS RealTime-Glo MT Cell Viability Assay in HepG2 cells - 16 hour (AID 1224885); also: nearly all actives have a fitted effect of over 50% in size
Method in brief: (§4)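 Tox21 10K library screened in qHTS format on HepG2 cells carrying RealTime-Glo reagents. Compounds were added after a 5 h preincubation, and the luminescent signal from continuous culture was measured repeatedly during 40 h treatment.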

[7] = qHTS RealTime-Glo MT Cell Viability Assay in HEK293 cells - 24 hour (AID 1224886); also: nearly all actives have a fitted effect of over 50% in size; also: potency is read from the fitted curve at half-maximal effect
Method in brief: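 Luminescence generated by NanoLuc from substrate produced by living HEK293 cells served as the viability signal. Each value reflects the reading at its stated time point during continuous 40 h compound exposure at 37 C.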

[8] = qHTS RealTime-Glo MT Cell Viability Assay in HEK293 cells - 8 hour (AID 1224887); also: nearly all actives have a fitted effect of over 50% in size; also: potency is read from the fitted curve at half-maximal effect
Method in brief: as §1

[9] = A CellTox Green Cytotoxicity Assay to monitor cytotoxicity in HEK293 cells - 16 hour (AID 1224888); also: nearly all actives have a fitted effect of over 35% in size; also: potency is read from the fitted curve at half-maximal effect
Method in brief: as §2

[10] = qHTS RealTime-Glo MT Cell Viability Assay in HepG2 cells - 0 hour (AID 1224889); also: nearly all actives have a fitted effect of over 50% in size
Method in brief: as §4

Measured: Potency

CCOP(=O)(OCC)Oc1ccc([N+](=O)[O-])cc1
inactive: [1] | [2] | [3] | [4] | [5] | [6] | [7] | [8] | [9] | [10]

CO/N=C(/C(=O)OC)c1ccccc1COc1ccccc1C
inactive: [1] | [2] | [3] | [4] | [5] | [6] | [7] | [9] | [10]

CC(C)(C)C(O)C(Oc1ccc(Cl)cc1)n1cncn1 (stereo unspecified)
inactive: [1] | [2] | [3] | [5] | [6] | [9] | [10]
active: [4] 43.6 µM | [7] 12.3 µM

BrCC(Br)C1CCC(Br)C(Br)C1 (stereo unspecified)
inactive: [1] | [2] | [3] | [4] | [5] | [6] | [9] | [10]

CCCC(=O)Cl
inactive: [1] | [2] | [3] | [4] | [5] | [6] | [7] | [8] | [10]

CCC(Cl)CCl (stereo unspecified)
inactive: [1] | [2] | [3] | [4] | [5] | [6] | [7] | [8] | [10]

CCC(Br)(CC)C(=O)NC(N)=O
inactive: [1] | [2] | [3] | [4] | [5] | [6] | [7] | [8] | [9] | [10]

Clc1ccc(C2(Cn3cncn3)CC(Br)CO2)c(Cl)c1 (stereo unspecified)
inactive: [1] | [2] | [3] | [5] | [9] | [10]
active: [4] 34.5 µM | [7] 27.4 µM

CN(C)c1ccc(N(C)C)cc1
active: [8] 34.8 µM
inactive: [1] | [2] | [3] | [4] | [5] | [6] | [9] | [10]

Nc1ccc(N=Nc2ccc(-c3ccc(N=Nc4c(S(=O)(=O)O)cc5cc(S(=O)(=O)O)c(N=Nc6ccccc6)c(O)c5c4N)cc3)cc2)c(N)c1
inactive: [1] | [2] | [3] | [5] | [6] | [7] | [8] | [9]

O=NN1CCCCCC1
inactive: [1] | [2] | [3] | [5] | [6] | [7] | [8] | [9] | [10]

S=C=NCc1ccccc1
active: [2] 49.5 µM | [7] 24.8 µM
inactive: [1] | [3] | [5] | [6] | [9] | [10]

CC(Cl)Cl
inactive: [1] | [2] | [3] | [5] | [6] | [7] | [8] | [9] | [10]

CC(=O)c1cc2c(cc1C)C(C)(C)C(C)CC2(C)C (stereo unspecified)
active: [2] 19.5 µM | [4] 38.9 µM | [9] 19.5 µM
inactive: [1] | [3] | [6] | [10]

c1cc2ccc3cccc4ccc(c1)c2c34
inactive: [1] | [2] | [3] | [5] | [6] | [7] | [8] | [9] | [10]

CNC(C)Cc1ccccc1OC (stereo unspecified)
inactive: [1] | [2] | [3] | [5] | [6] | [7] | [8] | [9] | [10]

O=C(NCc1cccnc1)Nc1ccc([N+](=O)[O-])cc1
active: [7] 49 µM
inactive: [1] | [2] | [3] | [5] | [6] | [8] | [9] | [10]

COP(=S)(OC)Oc1ccc([N+](=O)[O-])cc1Cl
inactive: [1] | [2] | [3] | [5] | [6] | [7] | [9] | [10]

CCCCc1c(C)nc(NCC)nc1OS(=O)(=O)N(C)C
inactive: [1] | [2] | [3] | [5] | [6] | [9] | [10]
active: [7] 12.3 µM | [8] 9.77 µM

OCCCBr
inactive: [1] | [2] | [3] | [4] | [6] | [7] | [8] | [10]

O=C(O)CC(Cl)C(=O)O (stereo unspecified)
inactive: [1] | [2] | [3] | [5] | [6] | [7] | [8] | [9] | [10]

C=CC(=O)OCCCCO
inactive: [1] | [2] | [3] | [5] | [6] | [7] | [8] | [9] | [10]

CCCN(CCC)c1c([N+](=O)[O-])cc(S(C)(=O)=O)cc1[N+](=O)[O-]
active: [7] 13.8 µM | [8] 13.8 µM
inactive: [1] | [2] | [3] | [5] | [6] | [9] | [10]
